In PubChem BioAssay AID602438 (Sanford-Burnham Center for Chemical Genomics, 2012) one finds inhibition data, which are given here for 93 compounds.

SMILES strings stand for the structures. Hit rate of the full screen: of about 360,000 compounds, about 3,100 (0.86%) were called active. The sample as a whole holds a higher share of actives than the screen did. A number with no mark means an inactive call.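 Rule for the calls: active = inhibition or corrected inhibition above about 18%, plus a signal ratio from 0.5 to 1.5 (limit read from the data, passing the limit was not always enough); inactive = the rest.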

Neuropilin-1 (Homo sapiens), sequence (O14786 whole entry, looked up): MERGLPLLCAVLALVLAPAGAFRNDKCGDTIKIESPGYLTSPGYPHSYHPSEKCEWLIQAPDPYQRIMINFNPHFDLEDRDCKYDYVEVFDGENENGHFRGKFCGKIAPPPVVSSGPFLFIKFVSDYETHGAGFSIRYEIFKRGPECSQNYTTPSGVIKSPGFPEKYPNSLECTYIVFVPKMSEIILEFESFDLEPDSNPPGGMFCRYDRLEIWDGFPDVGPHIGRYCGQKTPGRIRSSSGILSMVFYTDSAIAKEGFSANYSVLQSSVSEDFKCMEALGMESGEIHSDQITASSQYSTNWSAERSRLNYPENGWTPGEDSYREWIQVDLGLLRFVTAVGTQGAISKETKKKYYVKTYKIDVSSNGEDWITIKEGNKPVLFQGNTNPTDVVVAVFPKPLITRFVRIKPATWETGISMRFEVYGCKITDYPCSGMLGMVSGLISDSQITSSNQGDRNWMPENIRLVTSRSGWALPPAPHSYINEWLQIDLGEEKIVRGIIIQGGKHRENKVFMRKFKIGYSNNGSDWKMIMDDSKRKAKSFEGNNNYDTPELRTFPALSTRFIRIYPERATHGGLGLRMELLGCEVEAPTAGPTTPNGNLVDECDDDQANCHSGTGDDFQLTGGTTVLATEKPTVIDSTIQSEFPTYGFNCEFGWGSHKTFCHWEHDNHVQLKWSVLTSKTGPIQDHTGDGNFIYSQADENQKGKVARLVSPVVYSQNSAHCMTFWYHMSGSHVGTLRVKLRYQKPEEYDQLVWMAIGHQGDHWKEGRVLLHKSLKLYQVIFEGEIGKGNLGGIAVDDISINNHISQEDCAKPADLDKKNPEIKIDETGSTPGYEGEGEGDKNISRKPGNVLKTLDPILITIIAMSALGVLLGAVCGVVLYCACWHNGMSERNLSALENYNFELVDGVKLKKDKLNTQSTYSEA

This test has as its target Neuropilin-1 (Homo sapiens) (UniProt O14786). Nature of the test: modulators of CendR peptide binding to NRP-1, primary screen, biochemical, fluorescence polarization, uHTS (AID 602438). The conditions noted are these: FAM-RPARPAR peptide binding to NRP-1, fluorescence polarization; at 25 µM; stronger effect = higher value.
The term inhibition denotes the change of the read-out against control, counted positive when it falls. Turning to `NS(=O)(=O)c1ccc(CCNC(=O)c2nc(CS(=O)(=O)c3ccc(Cl)cc3)no2)cc1`, the inhibition was -1.3%. Consider `O=C(Nc1ccc(Cl)cc1)Nc1ccc(Oc2cccnc2)nc1`, for which the inhibition was 3.4%. As for `O=C(/C=C/c1cccs1)NCc1cccnc1`, the inhibition is -0.9%. With `CC(=O)NC(CC(=O)Nc1nc(-c2ccccc2)c(C(C)=O)s1)c1ccccc1` (stereo not drawn) the figure was -4.6%. The value for `Cc1ccc(S(=O)(=O)NC(=O)c2cccc(C)c2)cc1` was -0.5%; that for `COc1ccc(C(=O)N2CC3(C)CC2CC(C)(C)C3)cc1OC` (stereo not drawn) was 33.3% (active); that for `Cc1ccc(NC2CCCN(C(=O)CCc3cn[nH]c3)C2)cc1C` (stereo not drawn) was 5.4%.

As to `O=C1CCN(CCCc2ccccc2)CCN1CCO`, the inhibition is 5.5%.

Turning to `O=S(=O)(c1ccc(Cl)cc1)c1nc(-c2ccccc2F)oc1NCCN1CCOCC1`, the inhibition is 5.8%. With `Cc1ccc(S(=O)(=O)C2C(=O)NC3(C)CC2c2ccccc2O3)cc1` (stereo not drawn) the figure was -9.3%. The value for `O=[N+]([O-])c1ccc(NC(=S)N2CCN(c3ccccn3)CC2)cc1` was 5%.

As for `CCOc1ccc(S(=O)(=O)NCCC(=O)NCC(C)(C)N2CCOCC2)cc1`, the inhibition is -3.6%.

For the compound `CC1CCN(C(=O)/C(=C\c2ccccc2F)NC(=O)c2ccccc2)CC1`, the inhibition is 9.8%. The value for `CC(=O)N/C(=C\c1ccccc1)C(=O)OC(C)C(=O)N(C)c1ccccc1` (stereo not drawn) was 6.8%.

For `COC(=O)C1[C@H]2SC(C)(C)C(C(=O)OC)N2C(=O)N1Cc1nc2ccccc2s1` (stereo partly drawn), the inhibition is 4.5%. The value for `O=C1c2ccccc2C(O)N1Cc1ccccc1` (stereo not drawn) was -0.3%. As to `CC(C)CN(C(=O)c1cccc(S(=O)(=O)N2CCCCC2)c1)C1CCS(=O)(=O)C1` (stereo not drawn), the inhibition is -6.3%. `O=C(CN1C(=O)NC(Cc2c[nH]c3ccccc23)C1=O)Nc1ccccc1C(F)(F)F` (stereo not drawn): the inhibition is -6.7%. Turning to `Cc1noc(C)c1CSc1nnc2ccc3ccccc3n12`, the inhibition was 10.5%. With `Cc1cccc(N2CCN(C(=O)c3cnn4c(C(F)F)cc(-c5ccccc5)nc34)CC2)c1C`, the inhibition is 3.9%. Take `CN(CCCNC(=O)CN1C(=O)CC(C)(C)S(=O)(=O)c2ccccc21)C1CCCCC1`: the inhibition was 12.4%. The value for `CCOC(=O)N1CCN(C(=O)CNC(=O)Cc2ccc(Cl)cc2)CC1` was 24.6% (active); that for `CCc1nonc1NC(=O)c1oc2ccc(Cl)cc2c1C` was 13.2%. With `CC(=O)OCc1cc(=O)n(C)c(=O)n1C` the figure was 14.5%. With `CC(C)c1ccc(S(=O)(=O)N2CCN(C(=O)c3ccc(N4CCCC4)c([N+](=O)[O-])c3)CC2)cc1`, the inhibition was 6.8%. The value for `COc1c(O)ccc2c1CN1CCc3cc4c(cc3C1C2)OCO4` (stereo not drawn) was 30% (active); that for `COC(=O)c1cccc(N(C(=O)CNC(=O)c2cccs2)C(C(=O)NCC2CCCO2)c2ccc(OC)c(OC)c2)c1` (stereo not drawn) was 6.4%. The value for `Cc1ccc(OCC(=O)N2CCN(C(=O)c3cccnc3)CC2)cc1` was 6.1%; that for `O=C(NCCN1CCOCC1)c1ccccc1N1C(=O)[C@@H]2Cc3c([nH]c4ccccc34)C(c3cccc(Cl)c3)N2C1=O` (stereo partly drawn) was -5.5%; that for `O=C(COc1ccc(S(=O)(=O)NCCc2ccccc2)cc1)N1CCCC1` was 0.6%. The value for `COc1ccccc1N(CC(=O)N1CCCCC1)S(=O)(=O)c1ccccc1` was -3.8%. Turning to `O=C(Nc1nnc(COc2ccccc2)s1)Nc1ccccc1F`, the inhibition was -10.8%. The value for `Cc1cc(/C=N/NC(N)=O)c(C)n1C1CCCCC1` was -11.5%; that for `CC1=NN(C(=O)c2ccc(Br)cc2)C(O)(c2ccccc2)C1` (stereo not drawn) was -3%. With `Cc1cc(=O)oc2c(C)c(OCC(=O)NCCN3CCOCC3)ccc12` the figure was 25.8% (active).

In the case of `CCN(C[C@H]1N[C@@](CC)(C(=O)OC)[C@H]2C(=O)N(C)C(=O)[C@@H]12)C(=O)Nc1ccc(F)cc1`, the inhibition is 33.4% (active).

On to `CC(=O)Nc1cccc(NC(=O)CSc2nccn2Cc2ccc(F)cc2)c1`, for which the inhibition was 0.6%. The value for `CCc1cc(=O)oc2c(C)c(OCC(=O)NCCN3CCOCC3)ccc12` was 10.3%; that for `O=C(CCN1CCCO1)N1CCCC(N2CCN(c3cccc(C(F)(F)F)c3)CC2)C1` (stereo not drawn) was 10.2%. Turning to `CCOc1ccc(CCNC(=O)C2=C(C)C(=O)OC23CCC(C)CC3)cc1OCC` (stereo not drawn), the inhibition was -1.3%. With `CCC(C(=O)OC)n1cnc2scc(-c3ccc(C)cc3)c2c1=O` (stereo not drawn) the figure was 91.3% (active). The value for `O=C(NCC(O)c1ccc([N+](=O)[O-])cc1)C1CCCCC1` (stereo not drawn) was 11.3%; that for `CCOC(=O)c1c(NC(=O)CCl)sc(C(=O)N(CC)CC)c1C` was -0.5%. With `COC(=O)CCCC1=CC2=CC(=O)C(C)(OC(=O)c3cccs3)C(=O)C2=CN1CC1CC1` (stereo not drawn), the inhibition is 36.2% (active). With `COC(=O)c1cc(NC(=O)CN2CCN(C(C)=O)CC2)cc(C(=O)OC)c1` the figure was 3%; with `CC(NC(=O)c1cc2cc(Cl)ccc2oc1=N)c1ccccc1` (stereo not drawn), -11%. The value for `COc1ccc(CNC(=O)[C@@H]2CC=C[C@@H]3CCN(C4CC4)C(=O)[C@@H]32)cc1` was 25.5% (active); that for `C/C=N/NC(=O)CCCC(=O)N/N=C/C` was 15%.

Turning to `COc1ccc(Cl)cc1NC(=O)NCC1CCN(Cc2ccccc2F)CC1`, the inhibition is -1%. The value for `Cc1cc(C(=O)COc2ccccc2[N+](=O)[O-])c(C)n1-c1cccc(S(=O)(=O)N2CCOCC2)c1` was -14.8%; that for `CN(CCO)C(=O)c1nc[nH]c1C(=O)N(C)Cc1ccccc1` was 9.7%. With `Cc1ccc2c(c1)-c1c(ssc1=S)C(C)(C)N2C(=O)CN1C(=O)c2ccccc2C1=O` the figure was -1.5%. The value for `CC(C)Oc1ccc(CC(=O)NNC(=S)Nc2ccc(Br)cc2)cc1` was 1.7%; that for `COC(=O)CCCC1=CC2=CC(=O)C(C)(OC(=O)c3cccs3)C(=O)C2=CN1c1cccc(C#N)c1` (stereo not drawn) was -18.7%; that for `C=C(C)C1CC=C(C)/C(=N\NC(=O)CNc2ccccc2OC)C1` (stereo not drawn) was 20.9% (active). As for `COc1ccc(Nc2nc(-c3cccnc3)nc3ccccc23)cn1`, the inhibition was 55.4% (active). With `COc1ccc(CN2C(CC(=O)Nc3cccnc3)c3ccc(C(F)(F)F)cc3S2(=O)=O)cc1` (stereo not drawn) the figure was 0.3%.

Regarding `CC[C@]12c3[nH]c4ccc(Cl)cc4c3CCN1C(=O)[C@@H](CC(=O)NCCCOC)C[C@@H]2C(=O)N1CCN(C(=O)c2ccco2)CC1`, the inhibition is 0.7%. As for `Cc1nc(C(F)(F)F)ccc1C(=O)N1CCC1(C)C(=O)NS(=O)(=O)c1ccccc1Cl` (stereo not drawn), the inhibition was 13.8%. Consider `COc1ccc(NS(=O)(=O)c2ccc(C)c(C(=O)NCC(c3cccs3)N3CCOCC3)c2)cc1` (stereo not drawn), for which the inhibition was 6.2%.

As to `C#CC(C)(C)NC(=O)c1cnc(-c2ccccc2)nc1-c1ccccc1`, the inhibition was -0.8%. The value for `CC1O[C@@H](OC2C(O)C(C)O[C@H](OC(=O)[C@]34CCC(C)(C)C[C@H]3C3=CCC5[C@@]6(C)CC(O)C(O[C@@H]7OC(CO)C(O)[C@@H](O)[C@@H]7O)[C@@](C)(C(=O)O)C6CC[C@@]5(C)[C@]3(CO)CC4)C2O[C@H]2OC(C)[C@@H](O[C@@H]3OCC(O[C@@H]4OC(CO)C(O)[C@H](O)C4O)[C@@H](O)[C@@H]3O)[C@H](O)C2O)C(O)C(O)C1O` (stereo partly drawn) was 36.2% (active); that for `COc1ccc(OCC(=O)OCCN(C)C)cc1` was 1.6%. On to `COC(=O)c1cccc(NC(=O)CSc2nc(C)cc(=O)[nH]2)c1`, for which the inhibition is -10.7%. For the compound `C=C1C(=O)OC2C1CCC(C)=CCCC1(C)OC21` (stereo not drawn), the inhibition is -0.7%. With `O=C(CSc1nnc2n1CCCN2)c1ccccc1` the figure was -7.7%; with `C/C=C/C(=O)Nc1ccc(N2CCN(c3ccc(C(F)(F)F)cn3)CC2)nc1`, 6.8%; with `CCOC(=O)c1csc(CCNC(=O)c2oc3c(Cl)cc(C)cc3c2C)n1`, 24.9% (active). With `Cc1ccc(C)c(OCCC(=O)OCC(=O)NC(=O)NCc2ccccc2)c1` the figure was -19%. `O=C(Nc1ccccc1C(=O)NCC1CCCO1)c1ccccc1F` (stereo not drawn): the inhibition is 20.7%. Take `CCCc1ccc(S(=O)(=O)N2CCN(C(=O)c3cc(C)on3)CC2)cc1`: the inhibition is 1.7%. The value for `COc1ccc(NC(=O)c2ccccc2CC[N+](=O)[O-])cc1` was 5.3%; that for `COCCCNC(=O)c1c(F)c(F)c(F)c(F)c1F` was 8.4%; that for `Cc1ccc(-n2c(SCC(=O)NCc3ccc4c(c3)OCO4)nnc2-c2cccnc2)c(C)c1` was 8.7%. For the compound `Cc1cccc(N(C(=O)c2ccc(CN3CCOCC3)o2)C(C(=O)NC2CCCCC2)c2ccc(F)cc2)c1` (stereo not drawn), the inhibition was -7.1%. With `CCOC(=O)C1(Cc2ccccc2C)CCCN(C(=O)CN2C(=O)CSC2=O)C1` (stereo not drawn) the figure was 5.9%; with `CC(OC(=O)c1ccc([N+](=O)[O-])cc1)C(=O)NCC1CCCCC1` (stereo not drawn), 23.5% (active).

On to `CCc1ccc(Nc2n[n+](-c3ccccc3)c(-c3cccc(Cl)c3Cl)s2)cc1`, for which the inhibition is 7.2%. Take `CC(=O)N1c2ccc(S(=O)(=O)N3CCC(C(=O)NC4CCCCC4C)CC3)cc2CC1C` (stereo not drawn): the inhibition is 21.3% (active). The value for `CCOCc1nnc(NC(=O)CSc2ccc(C)cc2)s1` was -1%; that for `COc1ccccc1NC(=S)N1CCC(NC(=O)C23CC4CC(CC(C4)C2)C3)CC1` was -1.5%; that for `O=C(O)c1ccc(NS(=O)(=O)c2ccc3c(c2)C(=O)c2cc(S(=O)(=O)Nc4ccc(C(=O)O)cc4)ccc2-3)cc1` was -59.7%. On to `Cc1nc2c(-c3ccc(F)cc3)c(C)nn2c(C)c1CCC(=O)N1CCN(c2ccccn2)CC1`, for which the inhibition was -14.2%. The value for `O=C(NCc1ccccc1Cl)C1CCN(c2ncnc3c2nc2n3CCCCC2)CC1` was 13.7%. The value for `CCN(CCCCOC(=O)c1ccc(OC)c(OC)c1)C(C)Cc1ccc(OC)cc1` (stereo not drawn) was -0.7%.

Take `O=C(C[C@H]1CC[C@H]2[C@@H](COC[C@H](O)CN2C(=O)c2ccccn2)O1)N1CCN(c2ccccc2)CC1`: the inhibition is 2.2%. The value for `CCOC(=O)C1=CC[C@@H](c2ccccc2)N(S(=O)(=O)c2ccc(C)cc2)[C@H]1c1cccc(OC)c1` was 26% (active); that for `N/C(=N\OC(=O)Cc1ccc([N+](=O)[O-])cc1)c1ccccn1` was -0.7%; that for `O=C(/C=C/Nc1ccccc1)c1cnc(-c2ccccc2)s1` was 5.7%.

On to `CCOC(=O)CSc1nccc(N(C)C)c1C#N`, for which the inhibition is 25.2% (active).

On to `O=C(CNC(=O)c1n[nH]c2ccccc12)Nc1cc(Cl)ccc1Cl`, for which the inhibition was 3.5%. Consider `CCOc1ccc(/C(O)=C2/C(=O)C(=O)N(Cc3cccnc3)C2c2ccc(N(C)C)cc2)c(C)c1` (stereo not drawn), for which the inhibition is 6.1%.

For `Cc1ccc(C(=O)OCC(=O)NC(=O)Cc2ccccc2)c(O)c1`, the inhibition is 20.4% (active).
